Compounds without any hit were thinned out: in the full panel of roughly 83,000, 20% have a hit.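 Values shown are percent growth following 48 h exposure of cells in 96-well plates to a single concentration of compound; below 10 was considered active.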 A number with no mark means an inactive call. The source made the active and inactive calls.
Assays:
Test in all cases: NCI-60 one-dose screen, 48 h (100 = growth as untreated, 0 = no growth, -100 = all killed)
DU-145 prostate = conditions: 10 µM unless noted
K-562 leukemia = conditions: 10 µM unless noted
MALME-3M melanoma = conditions: 10 µM unless noted
MDA-MB-231 breast = conditions: 10 µM unless noted
RXF 393 renal = conditions: 10 µM unless noted
SF-268 CNS = conditions: 10 µM unless noted
SF-295 CNS = conditions: 10 µM unless noted
SF-539 CNS = conditions: 10 µM unless noted
UACC-257 melanoma = conditions: 10 µM
M14 melanoma = conditions: 10 µM unless noted
HCT-15 colon = conditions: 10 µM unless noted
HT29 colon = conditions: 10 µM unless noted
SNB-75 CNS = conditions: 10 µM unless noted
SNB-19 CNS = conditions: 10 µM unless noted
U251 CNS = conditions: 10 µM unless noted
SK-MEL-5 melanoma = conditions: 10 µM unless noted
UACC-62 melanoma = conditions: 10 µM unless noted
LOX IMVI melanoma = conditions: 10 µM unless noted
SK-MEL-28 melanoma = conditions: 10 µM unless noted
PC-3 prostate = conditions: 10 µM unless noted

Compound	growth (DU-145 prostate)	growth (K-562 leukemia)	growth (MALME-3M melanoma)	growth (MDA-MB-231 breast)	growth (RXF 393 renal)	growth (SF-268 CNS)	growth (SF-295 CNS)	growth (SF-539 CNS)	growth (UACC-257 melanoma)	growth (M14 melanoma)	growth (HCT-15 colon)	growth (HT29 colon)	growth (SNB-75 CNS) [%]	growth (SNB-19 CNS)	growth (U251 CNS)	growth (SK-MEL-5 melanoma)	growth (UACC-62 melanoma)	growth (LOX IMVI melanoma)	growth (SK-MEL-28 melanoma)	growth (PC-3 prostate)
CCN1C(=O)N(CC)C2C1NN=C1SC(c3ccccc3)=CC(=O)N12 (stereo not given)	26%	11.7%	46.7%	38.8%	-11.1% (active)	62.4%	11.1%	-8.38% (active)	63.6%	5.39% (active)	19.2%	-8.74% (active)	14	31.8%	14.5%	38.2%	19.4%	40.1%	59.5%	–
Oc1ccc(CSc2nnc(-c3ccc(Br)cc3)o2)c2cccnc12	40.2%	15.2%	58.5%	51.4%	60.9%	31.3%	11.3%	28.4%	29.7%	31.5%	10.7%	111%	–	20%	12.5%	12%	27.3%	20.3%	32.8%	23%
Nc1ccc(-c2nnc(SCc3ccc(O)c4ncccc34)o2)cc1	9.69% (active)	3.52% (active)	-2.77% (active)	33.8%	-14.8% (active)	1.12% (active)	-21.6% (active)	-14.1% (active)	-20.4% (active)	-38.8% (active)	10.2%	8.36% (active)	–	8.55% (active)	-6.47% (active)	-20.5% (active)	-54.4% (active)	0.185% (active)	10.6%	0.0718% (active)
O=C(CCCCCCN1CC(=O)N2[C@@H](c3ccc(Cl)c(F)c3)c3[nH]c4ccccc4c3C[C@H]2C1=O)NO	87.8%	53.7%	59.8%	75.9%	100%	106%	78.7%	83.8%	82%	82.4%	98.6%	89.3%	–	86.6%	85.1%	86%	48.7%	-79.9% (active)	86.2%	63.8%
O=C1[C@H]2Cc3c([nH]c4ccccc34)[C@@H](c3ccc(Cl)cc3)N2C(=O)CN1C1CCN(Cc2c(Cl)cccc2Cl)CC1	90.4%	81.6%	65.8%	53%	109%	85.6%	73%	77.7%	102%	84.5%	54.5%	81.8%	–	94.2%	91.2%	90.1%	81.8%	-89% (active)	103%	70.8%
O=C1[C@H]2Cc3c([nH]c4ccccc34)[C@H](c3ccc(Cl)cc3)N2C(=O)CN1C1CCN(Cc2c(Cl)cccc2Cl)CC1	76.9%	6.9% (active)	79.6%	72.5%	53.9%	64.2%	86.8%	75.2%	101%	71.5%	39.5%	18.2%	–	80.6%	69.5%	66.3%	88.8%	15.3%	–	49.3%
CCCC(=O)NC(c1cccnc1)c1cc(C(C)=O)c2cccnc2c1O (stereo not given)	39.9%	32.2%	38.8%	36.9%	31.7%	27.2%	13.9%	25.1%	42.4%	12.7%	19.6%	26.9%	–	29.5%	23.3%	0.739% (active)	1.58% (active)	27%	34.1%	39.2%
COc1ccc(N2CCN(C(=O)CSc3ccc(-c4nc5cc(C)c(C)cc5[nH]4)cn3)CC2)cc1	93.1%	35.3%	69.9%	85.6%	93.6%	99.3%	50.2%	84%	52.1%	53.9%	52.8%	85.7%	–	87.5%	95.9%	3.13% (active)	45.3%	56.8%	74.4%	56.4%
Oc1ccc(CSc2nnc(-c3ccc(Cl)cc3)o2)c2cccnc12	31.8%	16.2%	36.8%	52.1%	52.2%	24.2%	5.94% (active)	17%	18.8%	9.55% (active)	14.4%	102%	–	16.5%	10.5%	11.1%	5.12% (active)	4.17% (active)	26.6%	21.4%
O=C(CN1C(=O)S/C(=C\c2ccccc2)C1=O)Nc1ccc(C(=O)/C=C/c2cc3ccccc3nc2Cl)cc1	91.4%	51.2%	91.1%	90.2%	109%	81.8%	81%	90.8%	71.3%	78.8%	88.5%	94.8%	–	86.2%	93.4%	24.3%	66.2%	73.3%	95.8%	81.6%
COc1ccc(-c2nnc(SCc3ccc(O)c4ncccc34)o2)cc1	32.7%	16.3%	50%	52.1%	60.2%	30.9%	15.6%	27.2%	28.3%	31.4%	10.1%	89.1%	–	22.3%	20%	9.31% (active)	42.8%	19.7%	41.7%	26.2%
O=C(Nc1cc(Cl)cc(Cl)c1)Nc1nc2ccc([N+](=O)[O-])cc2s1	16.9%	3.25% (active)	-8.59% (active)	-0.651% (active)	-25% (active)	15.4%	-57.2% (active)	3.86% (active)	-14.5% (active)	-9.81% (active)	2.76% (active)	5.08% (active)	–	21.3%	6.61% (active)	-76.5% (active)	-34.1% (active)	–	-2.55% (active)	7.99% (active)
CN(c1ccc(Br)cc1)S(=O)(=O)c1ccc(-c2cnc(C3CC3)o2)cc1	26.2%	7.96% (active)	63.8%	29.9%	6.23% (active)	65.9%	-0.0962% (active)	1.56% (active)	67.3%	8.2% (active)	17.7%	11%	–	37.3%	22.7%	30%	28.5%	–	58.1%	22.4%
Cc1cc(F)cc(NS(=O)(=O)c2ccc(-c3cnc(C4CC4)o3)cc2)c1	23.7%	8.06% (active)	59.2%	30.5%	-3.39% (active)	63.6%	-5.64% (active)	-1.6% (active)	59.1%	19.5%	22.4%	8.59% (active)	–	35.2%	22.6%	21.5%	25.6%	–	60.4%	17.4%
O=C(Nc1cccc(Cl)c1)Nc1nc2ccc([N+](=O)[O-])cc2s1	15.2%	4.51% (active)	-9.22% (active)	-9.3% (active)	-26.4% (active)	9.76% (active)	-68.9% (active)	7.66% (active)	-15.2% (active)	0.118% (active)	1.52% (active)	4.55% (active)	–	21.2%	5.89% (active)	-75.3% (active)	-40.2% (active)	–	0.117% (active)	6.96% (active)

From PubChem BioAssay (NCI)
